Results filed as inconclusive are left out. Unmarked numbers belong to inactive results. Active and inactive are the calls of the source. The call rests on the fitted dose curve; in most records, active means well fitted inhibition curve with a large enough effect; inconclusive means small, poorly fitted or top-dose-only effect; inactive means flat fitted curve, though single readings scatter.
Potency means the concentration at half of the fitted maximal effect.

The first assay is described as follows: BET inhibitor-based combinations targeting novel dependencies in MECOM-rearranged (r) AML: AML-191 cell line (AID 2202236; further: nearly all actives have a fitted effect of over 35% in size;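 on viability (% of control): plate controls were vehicle wells for no effect and wells without cells for full effect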). To be noted: AML-191 viability, CellTiter-Glo luminescence, 48 h; series mostly up to 46 µM; viability (% of control): at the top concentration. In outline: (§1)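 Luminescent ATP readout (CellTiter-Glo) after 48 hr drug exposure gives viability. Curves span 11 concentrations and are normalized to DMSO and empty wells. Activity is reported as area under the curve and its Z-transform within each cell line.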
For the molecule `Nc1ncnc2c1ncn2[C@@H]1O[C@H](CO)C[C@H]1O`, the “viability (% of control)” value is 106%.

`Nc1nccc(Oc2ccc(NC(=O)c3c[nH]cc(-c4ccc(F)cc4)c3=O)cc2F)c1Cl`: the Potency was 9.34 µM (active).

On to `CC[C@H](NC(=O)[C@H](CS(=O)(=O)CC1CC1)N[C@@H](c1ccc(F)cc1)C(F)(F)F)C(=O)C(=O)NC1CC1`, for which the “viability (% of control)” value is 114%.

With `Cc1cc(C(=O)Nc2cc(Oc3ccc4nc(NC(=O)C5CC5)cn4n3)ccc2C)n(C)n1`, the Potency was 6.61 µM (active).

For the molecule `COc1cc2nccc(Oc3ccc(NC(=O)Nc4cc(C)on4)c(Cl)c3)c2cc1OC`, the Potency was 7.42 µM (active).

Turning to `Cc1cc(SCc2sc(-c3ccc(C(F)(F)F)cc3)nc2C)ccc1OCC(=O)O`, the “viability (% of control)” value was 96.5%.

Take `O=C(NC1CCOCC1)c1ccc(-c2cc(-c3cn[nH]c3-c3ccccn3)ccn2)cc1`: the “viability (% of control)” value is 84.8%.

Consider `COc1ccc(-c2c(-c3ccc(O)cc3O)n[nH]c2C)cc1`, for which the “viability (% of control)” value was 69.6%.

Take `Cc1cc2c(cc1C1(c3ccc(C(=O)O)cn3)CC1)C(C)(C)CCC2(C)C`: the “viability (% of control)” value was 97.9%.

`Cn1c2cc(S(C)=O)sc2c2cnn(Cc3cccc(N)c3)c(=O)c21` (stereo not drawn): the “viability (% of control)” value was 94.1%.

For the molecule `O=C(NC[C@H](O)CN1CCc2ccccc2C1)c1ccnc(NC2CCC2)c1`, the “viability (% of control)” value is 102%.

For `CC(C)(C)c1cc(NC(=O)Nc2ccc(-c3cn4c(n3)sc3cc(OCCN5CCOCC5)ccc34)cc2)no1`, the Potency was 4.68 µM (active).

Regarding `CN(NC(=O)CC(=O)NN(C)C(=S)c1ccccc1)C(=S)c1ccccc1`, the Potency is 0.0372 µM (active).

`CCCCCN(CCC12CC3CC(CC(C3)C1)C2)C(=O)NCCCc1ccncc1`: the Potency is 20.9 µM (active).

For `CC(C)(O)CC(=O)NCCn1ccc2ncnc(Nc3ccc(Oc4cccc(C(F)(F)F)c4)c(Cl)c3)c21`, the Potency is 16.6 µM (active).

Regarding `COc1nccc(-c2c(-c3ccc(F)cc3)ncn2C2CCC(O)CC2)n1` (stereo not drawn), the Potency is 18.6 µM (active).

`CNC(=O)c1cccc2cc(Oc3ccnc4cc(OCC5(N)CC5)c(OC)cc34)ccc12`: the Potency was 20.9 µM (active).

With `Cc1ccccc1-n1nc(-c2c(-c3ccc(F)cc3)nn3c2NC[C@@H](CO)C3)ccc1=O`, the “viability (% of control)” value was 90.5%.

Turning to `Cc1cc(F)c(C(=O)Nc2cccc(-c3nncn3C(C)C)n2)cc1-n1cnc(C2CC2)c1`, the Potency was 18.6 µM (active).

For the molecule `C[C@@H](c1ccc2nccn2c1)n1nnc2ncc(-c3cnn(C)c3)nc21`, the Potency was 20.9 µM (active).

A short description of another assay: BET inhibitor-based combinations targeting novel dependencies in MECOM-rearranged (r) AML: AML-194 cell line (AID 2202237; further: nearly all actives have a fitted effect of over 40% in size;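 on viability (% of control): plate controls were vehicle wells for no effect and wells without cells for full effect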). The conditions noted are these: AML-194 (MECOM-r AML) viability, CellTiter-Glo, 48 h; series mostly up to 46 µM; viability (% of control): at the top concentration. In outline: as §1
On the technique in general: Cellular ATP, detected with luciferase, serves as a proxy for viable cell number.
For `Nc1ncnc2c1ncn2[C@@H]1O[C@H](CO)C[C@H]1O`, the “viability (% of control)” value was 111%.

For `Cc1ccccc1C(=O)c1ccc(Nc2ccc(Br)cc2N)cc1Cl`, the “viability (% of control)” value was 93.8%.

As to `Nc1cccc(S(=O)(=O)N2CCCN(S(=O)(=O)c3ccc4c(c3)OCCO4)CC2)c1`, the “viability (% of control)” value was 104%.

Consider `Nc1nc(OCc2cc(Br)cs2)c2[nH]cnc2n1`, for which the “viability (% of control)” value was 99.9%.

As for `CC[C@H](NC(=O)[C@H](CS(=O)(=O)CC1CC1)N[C@@H](c1ccc(F)cc1)C(F)(F)F)C(=O)C(=O)NC1CC1`, the “viability (% of control)” value was 104%.

With `Cc1cc(C(=O)Nc2cc(Oc3ccc4nc(NC(=O)C5CC5)cn4n3)ccc2C)n(C)n1`, the Potency was 9.34 µM (active).

In the case of `COc1cc2nccc(Oc3ccc(NC(=O)Nc4cc(C)on4)c(Cl)c3)c2cc1OC`, the Potency is 6.61 µM (active).

As for `Cc1cc(SCc2sc(-c3ccc(C(F)(F)F)cc3)nc2C)ccc1OCC(=O)O`, the “viability (% of control)” value was 97.5%.

For `COc1ccc(-c2c(-c3ccc(O)cc3O)n[nH]c2C)cc1`, the “viability (% of control)” value is 72.3%.

`Cc1cc2c(cc1C1(c3ccc(C(=O)O)cn3)CC1)C(C)(C)CCC2(C)C`: the “viability (% of control)” value is 101%.

With `Cn1c2cc(S(C)=O)sc2c2cnn(Cc3cccc(N)c3)c(=O)c21` (stereo not drawn), the “viability (% of control)” value is 101%.

Take `Cc1cccc(Nc2nc(-c3ccncc3)cs2)c1`: the “viability (% of control)” value was 97.1%.

Take `CCN(CCCOc1ccc2c(Nc3cc(CC(=O)Nc4cccc(F)c4)[nH]n3)ncnc2c1)CCOP(=O)(O)O`: the Potency is 0.662 µM (active).

Take `CC(C)(C)c1cc(NC(=O)Nc2ccc(-c3cn4c(n3)sc3cc(OCCN5CCOCC5)ccc34)cc2)no1`: the Potency is 14.8 µM (active).

Turning to `CN(NC(=O)CC(=O)NN(C)C(=S)c1ccccc1)C(=S)c1ccccc1`, the Potency was 0.0417 µM (active).

With `CNC(=O)c1ccc(C)c(-n2c(C)cc(OCc3ccc(F)cc3F)c(Br)c2=O)c1`, the “viability (% of control)” value was 89.7%.

For `CCCCCN(CCC12CC3CC(CC(C3)C1)C2)C(=O)NCCCc1ccncc1`, the Potency was 18.6 µM (active).

For `O=C(O)c1ccc(O)c2ncc(N3CCOCC3)cc12`, the “viability (% of control)” value is 109%.

As for `COc1nccc(-c2c(-c3ccc(F)cc3)ncn2C2CCC(O)CC2)n1` (stereo not drawn), the “viability (% of control)” value was 85.1%.

In the case of `CNC(=O)c1cccc2cc(Oc3ccnc4cc(OCC5(N)CC5)c(OC)cc34)ccc12`, the Potency is 23.5 µM (active).

With `Cc1ccccc1-n1nc(-c2c(-c3ccc(F)cc3)nn3c2NC[C@@H](CO)C3)ccc1=O`, the “viability (% of control)” value is 92.5%.

Take `CC1(C)CN(C(=O)c2ccc(-c3cccc4nc(NC(=O)C5CC5)nn34)cc2)C1`: the “viability (% of control)” value is 71.2%.

Consider `C[C@@H](c1ccc2nccn2c1)n1nnc2ncc(-c3cnn(C)c3)nc21`, for which the “viability (% of control)” value is 89.6%.

These data come from PubChem BioAssay (NCATS).
